Tau ThT inhib: tau fibrillization inhibition (ThT binding). recombinant tau K18 P301L, heparin-induced fibrillization, ThT fluorescence. Potency, µM (highest dose often 57.4 µM), for the others: at the highest dose activity, negative = inhibition, actives largely listed as inhibitors. 270,000 tested, 2.1% active. AID 1460; note: potency is the fitted concentration of half-maximal effect; nearly all actives have a fitted effect of over 55% in size
Target sequence (P10636 561-689 P618L limits assumed): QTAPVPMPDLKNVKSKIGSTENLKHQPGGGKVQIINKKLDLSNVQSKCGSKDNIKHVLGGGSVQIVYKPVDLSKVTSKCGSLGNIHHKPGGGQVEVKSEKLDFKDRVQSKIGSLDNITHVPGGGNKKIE
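Fibril formation assay: tau K18 P301L at 15 uM with trace Alexa 594 label, heparin inducer 20 uM, pH 7 sodium acetate buffer, 37 C for 6 hr; endpoint ThT signal.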
Sfp inh: inhibitors of Bacillus subtilis Sfp phosphopantetheinyl transferase. Q9F4F7. Potency, µM, for the others: largest response in the series, negative = inhibition, actives largely listed as inhibitors. 310,000 tested, 3.5% active. Biochemical Sfp PPTase activity, qHTS;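 note: the enzyme is Sfp with the accession as filed and its product quenches rhodamine fluorescence; potency is the fitted concentration of half-maximal effect; 0% = enzyme reaction without inhibitor and -100% = no enzyme wells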
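Fluorescence-quenching assay: 15 nM Sfp-PPTase preincubated 15 min at room temperature with compound, then 5 uM rhodamine-CoA and 12.5 uM BHQ-2-labelled YbbR peptide added. Fluorescence (ex 525/em 598 nm) read at start and after 30 min; difference gives rate.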
Tau fibril FP: inhibitors of human tau fibril formation. 280,000 tested, 0.39% active. P10636. Potency, µM (series often up to 57.7 µM), for the others: top-dose activity, negative = inhibition, most hits filed as inhibitors. K18 P301L tau heparin fibrillization, Alexa594 FP, 6 h; note: potency is the fitted concentration of half-maximal effect; nearly all actives have a fitted effect of over 55% in size
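Compound effects on tau fibrillization are measured by Alexa 594 fluorescence polarization (ex 555, em 632 nm). K18 P301L tau is used at 15 uM with 0.24 uM labeled tracer, and 20 uM heparin induces aggregation over 6 hr at 37 C.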
G9a block: inhibitors of human histone lysine methyltransferase G9a | G9a H3K9 monomethylation, AlphaScreen, 2 h | Potency, µM (titrated, usually from 102 µM), for inactives: top-dose activity, negative = inhibition, usual class: inhibitors | 350,000 tested, 8.8% active | AID 504332; note: potency is the fitted concentration of half-maximal effect; nearly all actives have a fitted effect of over 75% in size
Target sequence (Q96KQ7 913-1193 limits assumed): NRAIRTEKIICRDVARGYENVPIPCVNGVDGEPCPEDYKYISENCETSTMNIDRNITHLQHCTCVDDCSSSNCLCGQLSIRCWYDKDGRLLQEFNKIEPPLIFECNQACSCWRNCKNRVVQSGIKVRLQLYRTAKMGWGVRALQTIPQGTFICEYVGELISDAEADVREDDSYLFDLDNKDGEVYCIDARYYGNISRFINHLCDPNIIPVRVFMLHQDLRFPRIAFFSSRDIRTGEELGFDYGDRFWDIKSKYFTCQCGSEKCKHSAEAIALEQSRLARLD
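Signal arises when biotinylated H3K9 peptide, once monomethylated, bridges streptavidin donor and antibody-captured acceptor beads. Enzyme at 20 nM was preincubated 15 min with test compounds; peptide 500 nM and SAM 20 uM then reacted for 2 h.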
Tau fluor counter: counter-screen for tau fibril formation inhibitors | tau K18 P301L (four-repeat tau fragment) Alexa594 fluorescence, heparin fibrillization | Potency, µM (highest dose often 57.7 µM), inactives show at the top dose activity change, negative = decrease | 280,000 tested, 0.93% active; note: potency is the fitted concentration of half-maximal effect; nearly all actives have a fitted effect of over 55% in size
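Human K18 P301L tau (15 uM unlabeled plus 0.24 uM Alexa 594-labeled, final) in 100 mM sodium acetate pH 7 was mixed with compound and 20 uM heparin and incubated 6 hr at 37 C.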
Coupling enz: inhibits coupling enzyme system, counter-screen for aldolase hits | activity change, negative = inhibition, % at 58.2 µM, hits read low | AID 2472 | 290,000 tested, 0.67% active | coupling enzyme system counterscreen, AmpLite Red fluorescence; in the data active = activity change below about -30%
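Compounds tested against the coupling enzymes alone at 57.5 uM final; readout was AmpLite Red fluorescence (525/598 nm) after 20 min at RT.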
* = called active by the depositor; u = inconclusive; x = no result given; ! = not confirmed by another sample; [ ] = dose if it differs, or a comment. The list is not random: actives were taken first. Their share in the collection is about 11%. Unless noted, calls come from the whole dose curve; as a rule, active = well fitted curve in the direction sought with a large enough effect; inconclusive = small, poorly fitted or top-dose-only effect, or another doubt; inactive = no such curve, though single readings can be large; an effect the other way counts as inactive or inconclusive. Unless noted, % is set by controls: 0 for no effect and ±100 for the full control effect.

SMILES | Tau ThT inhib | Sfp inh | Tau fibril FP | G9a block | Tau fluor counter | Coupling enz
O=C(Nc1ccccc1N1CCCC1)C1CCN(S(=O)(=O)c2cccc(C(F)(F)F)c2)CC1 | x | x | x | 14µM* | x | x
Cc1ccc(S(=O)(=O)n2c(N)nc3ccccc32)cc1 | x | 9% | x | 50µM* | x | -3
O=C(/C=C/c1ccc(F)cc1)NC(=S)NNC(=O)c1cnccn1 | x | 11% | 6% | 50µM* | -15% | 2
O=C1CC(c2ccco2)CC2=C1C1c3ccccc3C(=O)N1c1ccccc1N2 (stereo not drawn) | -14% | 20µM* | -10% | 18µM* | u | 2
NC(=O)Nc1ccc(Nc2ccccc2)cc1 | u | -20% | 3% | 56µM* | u | 0
CC(=O)NC(CC(=O)NC1CCCCC1)c1ccccc1 (stereo not drawn) | 0% | 5% | 0% | 10µM* | 2% | 0
CCCCC/C=C\C=C\[C@H](O)CCCCCCCC(=O)O | -3% | 24% | 3% | 25%[59 µM] | 1% | x
COc1cccc(/C=C/C(=O)N2CCN(S(=O)(=O)c3ccccc3)CC2)c1OC | x | 4% | 2% | 50µM* | -5% | 5
CN1CCC(NCCC(c2ccc(F)cc2)c2ccc(Cl)cc2)CC1 (stereo not drawn) | x | u | x | 25µM* | x | 4
CN(C)/N=C/c1ccc(OS(=O)(=O)c2ccccc2)cc1 | u | 11% | u | 45µM* | u | -8
CCOc1cc(C(=O)N(C)CC(=O)Nc2cccc(F)c2)ccc1OCC(=O)N1CCOCC1 | x | x | x | -38% | x | x
O=c1c2ccccc2nnn1CSc1nnc(COc2ccc(Cl)cc2)n1Cc1ccco1 | -11% | -25% | 3% | 16%[0.0925 µM] | -15% | x
COc1ccc(CCNc2nc(SCc3ccccc3F)nc3ccccc23)cc1OC | 1% | x | 0% | 1%[59 µM] | -17% | x
Cn1cccc1/C=N/n1c(-c2ccccc2)n[nH]c1=S | -3% | 2% | 8% | 2%[0.501 µM] | -1% | 0
O=C(NCc1ccccn1)Nc1ccc2c(c1)OCO2 | -10% | 79µM* | 6% | -30%[59 µM] | -2% | 1
CCC1CCC(C(=O)NC(C(=O)NCCN(CC(C)C)CC(C)C)C(C)C)CC1 (stereo not drawn) | -8% | x | -2% | 4%[59 µM] | -9% | x
O=C(NNC(=O)C1CCN(c2ncccn2)CC1)c1ccncc1 | -4% | 5% | -3% | x | -13% | -1
OC(CCc1cccc(Cl)c1)c1cccs1 (stereo not drawn) | x | 23% | x | 59% | x | -1
Cc1cc2c(cc1C)N(C(=O)CSC1=NCCS1)C(C)(C)c1ssc(=S)c1-2 | u | 7% | 0% | 5µM* | u | 0
COc1ccc(NC(=O)CCc2nnc3ccc(N4CCC5(CC4)OCCO5)nn23)cc1 | x | 12% | x | 13% | x | 0
CCc1ccc2c(c1)C(=O)c1ccccc1C2=O | u | 3% | 10% | u | -24% | 3
CCOC(=O)N1CCC(N(CCOC)C(=S)Nc2cccc(SC)c2)CC1 | -18% | 6% | 5% | 28%[59 µM] | -24% | 0
Cc1cccc(-c2n[nH]c(=S)n2/N=C/c2ccco2)c1 | -1% | -25% | 1% | x | -4% | -1
CCCn1c(SCC(=O)N2CC(=O)Nc3ccccc32)nc2ccccc21 | 8% | u | -2% | 32µM* | 5% | 0
CN1CCC(=O)N([C@H](CO)c2ccccc2)CC1 | x | 14% | x | 45µM* | x | 2
SMILES | Tau ThT inhib | Sfp inh | Tau fibril FP | G9a block | Tau fluor counter | Coupling enz
COc1ccc(C2CCCN2C(=S)Nc2cccc(Cl)c2C)cc1OC (stereo not drawn) | -6% | 15% | 4% | -47% | -12% | -3
Cc1ccc(-c2nc(CS(=O)CC(=O)NC3CCC(C)CC3)c(C)o2)cc1 (stereo not drawn) | -22% | u | 5% | 50µM* | -11% | 7
COC(=O)C(C)Sc1nnc(-c2ccncc2)o1 (stereo not drawn) | 9% | 10% | 8% | 10%[12.7 µM] | 16% | 2
COc1cc(OC)c(C(=O)NCc2nc(-c3ccccc3)no2)cc1OC | -10% | x | 4% | 5%[59 µM] | -13% | x
COc1ccc(NC(C)=O)cc1NC(C)C(=O)Nc1ccc(F)c(F)c1F (stereo not drawn) | -2% | 3% | -2% | 50µM* | -11% | -3
O=C(N/N=C/c1ccccc1)c1ccc(NC(=O)c2ccc(F)cc2)cc1 | x | 15% | x | -44% | x | 2
O=C(Nc1ccc2cn[nH]c2c1)c1c(Cl)cccc1Cl | -11% | 40µM* | -5% | 1.8µM* | -11% | -8
COCCn1nnnc1C(c1cccc(C(F)(F)F)c1)N1CCN(Cc2ccccc2)CC1 (stereo not drawn) | -15% | 0% | 11% | 50µM* | -8% | 0
CCCCN=C1NN=C(c2cc3ccccc3o2)CS1 | u | -14% | -5% | u | -27% | 4
S=C(NCCN1CCOCC1)Nc1ccc(Nc2ccccc2)cc1 | u | -2% | 13% | x | -20% | 0
C/C(CC(=O)Nc1ccc(N(C)C)cc1)=N\NC(=O)c1ccc([N+](=O)[O-])cc1Cl | u | -14% | -12% | 45µM* | u | -5
CCN1CCN(c2ccc(S(=O)(=O)N3CCCCC3)cc2NC(=O)c2cccc(C)c2)CC1 | x | x | x | 50µM* | x | x
CC(=O)NS(=O)(=O)c1ccc2sc(C)nc2c1 | -5% | 79µM* | 4% | -7% | -1% | 0
S=c1[nH]nc(-c2cccnc2)n1/N=C/c1ccco1 | 4% | 40µM* | u | x | 7% | -5
Cc1ccc(/C=C/C(=O)O)cc1S(=O)(=O)NCc1ccco1 | -2% | 40µM* | 4% | x | -5% | -2
Fc1cccc(/C=C2\CCCC3=C2NC(=S)NC3c2cccc(F)c2)c1 (stereo not drawn) | u | u | 0% | x | -12% | 0
Cc1ccc(NC(=O)C(OC(=O)c2ccccc2Cl)c2ccccc2)cc1Cl (stereo not drawn) | 1% | 30% | u | 18%[59 µM] | u | -7
O=C(O)CCCNc1ccc(S(=O)(=O)Nc2ccccc2C(=O)O)cc1C(=O)O | -8% | 22% | -1% | 50µM* | 0% | 10
O=C(NCc1ccccc1)c1nncc(-c2ccccc2)n1 | x | x | x | 7%[0.501 µM] | x | x
